Reference: the supplement of paper PMC10849652
Targets with a hit are over-represented here; the source holds about 7,900 in all. About 0.6% of all pairs of compound and target were hits. Unmarked numbers belong to inactive results.

Columns and labels:
Experiment in all cases: log2 fold change, soluble protein after heating vs DMSO (PISA); higher = thermal stabilisation; K562 cells, 10 uM, 30 min; active = over 0.2 and 3.5 SD of the protein, either way, in both replicates (recomputed)
[1] = compound: CC[C@@H]1C(=O)N(C)c2cnc(Nc3ccc(C(=O)NC4CCN(C)CC4)cc3OC)nc2N1C1CCCC1
Procedure, shortened: (§1)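 K562 cells (2×10^6 cells/mL) were treated with 10 μM compound for 30 min, and aliquots were heated for 3 min over 48°C-58°C. Pooled aliquots were extracted in PBS with 0.5% NP-40 at 4°C, and the supernatant after 21,000xg for 90 min was measured by TMTpro 16plex LC-MS/MS with channel sums equalised. Reported thermal stability, relative to control samples and from duplicates, is a log2 fold change.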

volasertib = compound: CC[C@@H]1C(=O)N(C)c2cnc(Nc3ccc(C(=O)N[C@H]4CC[C@H](N5CCN(CC6CC6)CC5)CC4)cc3OC)nc2N1C(C)C [volasertib]
Procedure, shortened: as §1

[2] = compound: CC[C@H](C)N1C=C(C2=C(C=C(C=C21)C3=CN=C(C=C3)N4CCNCC4)C(=O)NCC5=C(C=C(NC5=O)C)C)C
Procedure, shortened: as §1

epoxomicin = compound: CC[C@H](C)[C@@H](C(=O)N[C@@H]([C@@H](C)O)C(=O)N[C@@H](CC(C)C)C(=O)[C@]1(CO1)C)NC(=O)[C@H]([C@@H](C)CC)N(C)C(=O)C [epoxomicin]
Procedure, shortened: as §1

[3] = compound: CCn1c(C(=O)N(C2CC2)C2CC2)cc2c3c(ncn3C)c(Nc3cc(C)n(C)n3)nc21
Procedure, shortened: as §1

[4] = compound: CCn1cc(-c2ccnc3[nH]c(-c4cccc(CN(C)C)c4)cc23)c(-c2ccc(NC(=O)N(C)C)cc2)n1
Procedure, shortened: as §1

[5] = compound: CN(C)CC(=O)Nc1ccc2[nH]c(=O)c3ccccc3c2c1
Procedure, shortened: as §1

rosiglitazone = compound: CN(CCOC1=CC=C(C=C1)C[C@H]2C(=O)NC(=O)S2)C3=CC=CC=N3 (racemic) [rosiglitazone]
Procedure, shortened: as §1

[6] = compound: CN1C2=C(C3=C1C(=O)N(N=C3)CC4=CC(=CC=C4)N)SC(=C2)S(=O)C
Procedure, shortened: as §1

[7] = compound: CN1CCC(CNc2ccc3ncc(-c4cccc(OC(F)(F)F)c4)n3n2)CC1
Procedure, shortened: as §1

saracatinib = compound: CN1CCN(CCOc2cc(OC3CCOCC3)c3c(Nc4c(Cl)ccc5c4OCO5)ncnc3c2)CC1 [saracatinib]
Procedure, shortened: as §1

sotrastaurin = compound: CN1CCN(c2nc(C3=C(c4c[nH]c5ccccc45)C(=O)NC3=O)c3ccccc3n2)CC1 [sotrastaurin]
Procedure, shortened: as §1

alvocidib = compound: CN1CC[C@H](c2c(O)cc(O)c3c(=O)cc(-c4ccccc4Cl)oc23)[C@H](O)C1 [alvocidib]
Procedure, shortened: as §1

Tubastatin A = compound: CN1CCc2c(c3ccccc3n2Cc2ccc(C(=O)NO)cc2)C1 [Tubastatin A]
Procedure, shortened: as §1

[8] = compound: CNC(=O)C1=CC=CC=C1NC2=NC(=NC=C2Cl)NC3=C(C=C(C=C3)N4CCOCC4)OC
Procedure, shortened: as §1

defactinib = compound: CNC(=O)c1ccc(Nc2ncc(C(F)(F)F)c(NCc3nccnc3N(C)S(C)(=O)=O)n2)cc1 [defactinib]
Procedure, shortened: as §1

rucaparib = compound: CNCc1ccc(-c2[nH]c3cc(F)cc4c3c2CCNC4=O)cc1 [rucaparib]
Procedure, shortened: as §1

[9] = compound: CNc1nc(-c2ccc3c(N)n[nH]c3c2)cc(N2C[C@@H](C(=O)NC3CCCCC3)CC[C@H]2C)n1
Procedure, shortened: as §1

encorafenib = compound: COC(=O)N[C@@H](C)CNc1nccc(-c2cn(C(C)C)nc2-c2cc(Cl)cc(NS(C)(=O)=O)c2F)n1 [encorafenib]
Procedure, shortened: as §1

[10] = compound: COC(=O)[C@H](CCSC)NC(=O)C1=C(C=C(C=C1)NC[C@H](CS)N)C2=CC=CC=C2
Procedure, shortened: as §1

Chain of UniProt Q12768 (Q12768 whole entry, looked up): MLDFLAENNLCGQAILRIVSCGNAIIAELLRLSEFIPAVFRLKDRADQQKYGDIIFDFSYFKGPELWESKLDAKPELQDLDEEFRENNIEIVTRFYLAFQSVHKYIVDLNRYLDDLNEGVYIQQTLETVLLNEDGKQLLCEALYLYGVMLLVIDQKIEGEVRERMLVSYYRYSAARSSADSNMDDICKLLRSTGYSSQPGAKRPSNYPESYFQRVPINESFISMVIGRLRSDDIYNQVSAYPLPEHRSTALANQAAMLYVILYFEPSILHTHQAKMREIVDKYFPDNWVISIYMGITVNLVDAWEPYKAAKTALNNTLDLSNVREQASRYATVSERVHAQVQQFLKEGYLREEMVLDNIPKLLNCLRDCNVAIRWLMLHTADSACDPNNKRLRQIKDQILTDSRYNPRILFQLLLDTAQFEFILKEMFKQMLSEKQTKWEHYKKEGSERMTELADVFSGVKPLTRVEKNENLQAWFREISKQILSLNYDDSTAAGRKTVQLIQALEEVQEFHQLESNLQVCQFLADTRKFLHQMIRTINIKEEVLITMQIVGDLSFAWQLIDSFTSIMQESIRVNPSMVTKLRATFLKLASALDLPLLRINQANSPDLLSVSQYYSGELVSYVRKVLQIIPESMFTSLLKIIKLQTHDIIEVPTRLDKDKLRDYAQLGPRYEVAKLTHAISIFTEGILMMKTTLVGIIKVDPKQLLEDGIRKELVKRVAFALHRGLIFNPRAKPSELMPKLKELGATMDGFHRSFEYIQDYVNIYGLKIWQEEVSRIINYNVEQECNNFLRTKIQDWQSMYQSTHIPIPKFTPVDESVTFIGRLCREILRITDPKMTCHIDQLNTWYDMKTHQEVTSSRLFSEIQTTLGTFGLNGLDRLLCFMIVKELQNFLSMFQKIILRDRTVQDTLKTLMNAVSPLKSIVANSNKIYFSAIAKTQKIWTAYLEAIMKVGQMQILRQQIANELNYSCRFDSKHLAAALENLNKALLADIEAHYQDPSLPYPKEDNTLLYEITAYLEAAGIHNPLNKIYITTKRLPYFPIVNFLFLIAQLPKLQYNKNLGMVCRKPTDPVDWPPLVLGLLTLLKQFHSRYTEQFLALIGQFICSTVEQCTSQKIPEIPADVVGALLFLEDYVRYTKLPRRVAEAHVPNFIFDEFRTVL
Chain of UniProt Q7Z6J8 (Q7Z6J8 whole entry, looked up): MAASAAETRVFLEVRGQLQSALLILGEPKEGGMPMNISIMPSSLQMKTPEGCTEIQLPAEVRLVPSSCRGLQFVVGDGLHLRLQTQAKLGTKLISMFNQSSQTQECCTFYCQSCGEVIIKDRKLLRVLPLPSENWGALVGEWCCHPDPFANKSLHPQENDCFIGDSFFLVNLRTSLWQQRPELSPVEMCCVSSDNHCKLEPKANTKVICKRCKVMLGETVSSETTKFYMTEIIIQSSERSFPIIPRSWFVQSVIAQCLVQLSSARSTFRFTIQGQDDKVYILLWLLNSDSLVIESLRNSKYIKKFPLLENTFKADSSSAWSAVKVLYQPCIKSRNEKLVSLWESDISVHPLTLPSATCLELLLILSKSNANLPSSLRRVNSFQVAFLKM
Chain of UniProt Q86WV6 (Q86WV6 whole entry, looked up): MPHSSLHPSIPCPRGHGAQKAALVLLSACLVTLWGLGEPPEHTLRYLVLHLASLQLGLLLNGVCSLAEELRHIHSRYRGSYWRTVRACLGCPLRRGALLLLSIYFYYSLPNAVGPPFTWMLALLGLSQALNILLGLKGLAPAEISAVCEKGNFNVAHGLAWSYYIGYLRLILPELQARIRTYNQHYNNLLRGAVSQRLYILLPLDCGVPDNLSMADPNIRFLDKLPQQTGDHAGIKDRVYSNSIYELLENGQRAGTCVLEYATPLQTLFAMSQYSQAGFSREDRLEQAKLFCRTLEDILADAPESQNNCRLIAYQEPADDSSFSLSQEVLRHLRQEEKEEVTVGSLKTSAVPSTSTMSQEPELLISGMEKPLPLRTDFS
Chain of UniProt Q9UDW1 (Q9UDW1 whole entry, looked up): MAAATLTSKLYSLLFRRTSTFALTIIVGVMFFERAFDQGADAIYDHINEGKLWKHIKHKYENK
Chain of UniProt P0CG48 (P0CG48 whole entry, looked up): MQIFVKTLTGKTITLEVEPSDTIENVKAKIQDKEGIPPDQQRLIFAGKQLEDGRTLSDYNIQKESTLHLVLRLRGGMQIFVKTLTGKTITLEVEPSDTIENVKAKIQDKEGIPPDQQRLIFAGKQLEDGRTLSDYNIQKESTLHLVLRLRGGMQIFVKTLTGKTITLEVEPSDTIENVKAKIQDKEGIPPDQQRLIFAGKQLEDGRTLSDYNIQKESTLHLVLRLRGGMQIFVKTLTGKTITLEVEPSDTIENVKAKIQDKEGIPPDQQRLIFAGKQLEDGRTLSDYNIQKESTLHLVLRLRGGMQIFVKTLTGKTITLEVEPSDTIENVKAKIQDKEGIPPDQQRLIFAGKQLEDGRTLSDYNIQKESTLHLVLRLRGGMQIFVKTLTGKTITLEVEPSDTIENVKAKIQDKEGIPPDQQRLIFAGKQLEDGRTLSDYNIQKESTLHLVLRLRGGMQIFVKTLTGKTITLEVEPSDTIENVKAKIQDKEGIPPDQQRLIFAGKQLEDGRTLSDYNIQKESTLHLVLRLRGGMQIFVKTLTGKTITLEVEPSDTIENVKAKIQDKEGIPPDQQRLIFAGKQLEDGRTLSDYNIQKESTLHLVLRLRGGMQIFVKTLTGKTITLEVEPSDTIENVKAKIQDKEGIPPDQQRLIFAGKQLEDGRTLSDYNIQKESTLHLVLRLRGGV
Chain of UniProt O14787 (O14787 whole entry, looked up): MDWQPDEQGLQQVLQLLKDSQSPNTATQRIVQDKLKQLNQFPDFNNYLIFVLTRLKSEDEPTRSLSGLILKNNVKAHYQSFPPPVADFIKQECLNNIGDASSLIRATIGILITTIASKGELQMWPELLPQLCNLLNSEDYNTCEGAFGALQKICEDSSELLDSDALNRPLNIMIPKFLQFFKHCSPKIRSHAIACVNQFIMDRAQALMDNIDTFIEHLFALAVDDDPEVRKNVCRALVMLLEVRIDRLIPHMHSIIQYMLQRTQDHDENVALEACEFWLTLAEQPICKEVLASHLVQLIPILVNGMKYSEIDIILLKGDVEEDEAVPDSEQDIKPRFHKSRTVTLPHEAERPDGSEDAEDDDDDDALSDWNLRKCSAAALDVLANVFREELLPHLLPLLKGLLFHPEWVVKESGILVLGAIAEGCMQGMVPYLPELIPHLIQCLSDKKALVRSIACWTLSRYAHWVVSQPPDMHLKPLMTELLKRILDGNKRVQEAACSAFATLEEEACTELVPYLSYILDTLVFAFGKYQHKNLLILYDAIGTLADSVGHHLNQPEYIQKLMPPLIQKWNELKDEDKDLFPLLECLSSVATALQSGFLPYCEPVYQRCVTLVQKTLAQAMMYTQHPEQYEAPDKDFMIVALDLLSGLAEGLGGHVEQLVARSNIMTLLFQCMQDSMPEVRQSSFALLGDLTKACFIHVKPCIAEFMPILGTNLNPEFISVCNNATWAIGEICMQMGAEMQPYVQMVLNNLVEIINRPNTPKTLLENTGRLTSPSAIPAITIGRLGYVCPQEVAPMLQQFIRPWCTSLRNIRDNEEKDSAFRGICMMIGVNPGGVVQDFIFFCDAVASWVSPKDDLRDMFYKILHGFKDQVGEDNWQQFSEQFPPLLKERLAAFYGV
Chain of UniProt P57081 (P57081 whole entry, looked up): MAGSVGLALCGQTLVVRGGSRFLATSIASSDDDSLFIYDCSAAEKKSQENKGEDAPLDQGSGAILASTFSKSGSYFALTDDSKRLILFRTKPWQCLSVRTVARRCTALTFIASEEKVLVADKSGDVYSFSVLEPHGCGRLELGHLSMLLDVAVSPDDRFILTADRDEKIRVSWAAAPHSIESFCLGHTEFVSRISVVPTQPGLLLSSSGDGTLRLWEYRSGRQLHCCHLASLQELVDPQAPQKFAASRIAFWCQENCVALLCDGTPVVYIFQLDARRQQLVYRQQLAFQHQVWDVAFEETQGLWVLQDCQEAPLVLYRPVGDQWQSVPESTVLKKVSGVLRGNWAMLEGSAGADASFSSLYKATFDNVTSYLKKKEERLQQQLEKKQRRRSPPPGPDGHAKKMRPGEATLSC
Chain of UniProt Q96JG6 (Q96JG6 whole entry, looked up): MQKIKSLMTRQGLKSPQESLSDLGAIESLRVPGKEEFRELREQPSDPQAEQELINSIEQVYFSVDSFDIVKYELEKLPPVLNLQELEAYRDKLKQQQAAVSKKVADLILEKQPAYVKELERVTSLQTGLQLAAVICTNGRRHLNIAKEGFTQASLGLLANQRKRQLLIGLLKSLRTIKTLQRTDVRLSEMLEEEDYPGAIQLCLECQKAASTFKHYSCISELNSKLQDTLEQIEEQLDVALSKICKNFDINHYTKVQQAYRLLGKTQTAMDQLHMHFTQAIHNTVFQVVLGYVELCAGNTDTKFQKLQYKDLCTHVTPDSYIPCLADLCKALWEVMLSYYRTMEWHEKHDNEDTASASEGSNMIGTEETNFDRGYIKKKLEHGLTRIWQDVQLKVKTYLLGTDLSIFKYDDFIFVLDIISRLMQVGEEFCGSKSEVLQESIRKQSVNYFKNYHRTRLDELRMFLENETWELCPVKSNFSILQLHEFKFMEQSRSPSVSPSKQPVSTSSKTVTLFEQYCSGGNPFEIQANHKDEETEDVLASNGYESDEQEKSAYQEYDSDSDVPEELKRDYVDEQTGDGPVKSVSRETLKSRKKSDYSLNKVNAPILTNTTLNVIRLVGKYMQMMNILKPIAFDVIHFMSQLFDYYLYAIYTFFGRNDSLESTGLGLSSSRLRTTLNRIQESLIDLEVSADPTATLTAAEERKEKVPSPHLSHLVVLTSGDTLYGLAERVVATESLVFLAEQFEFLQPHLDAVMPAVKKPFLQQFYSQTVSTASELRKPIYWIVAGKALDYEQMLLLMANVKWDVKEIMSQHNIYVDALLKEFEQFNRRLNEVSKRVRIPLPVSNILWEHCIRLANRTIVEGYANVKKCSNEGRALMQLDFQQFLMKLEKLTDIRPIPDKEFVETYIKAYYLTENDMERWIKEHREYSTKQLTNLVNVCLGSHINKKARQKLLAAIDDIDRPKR

| Target | log2 fold change [1] | log2 fold change (volasertib) | log2 fold change [2] | log2 fold change (epoxomicin) | log2 fold change [3] | log2 fold change [4] | log2 fold change [5] | log2 fold change (rosiglitazone) | log2 fold change [6] | log2 fold change [7] | log2 fold change (saracatinib) | log2 fold change (sotrastaurin) | log2 fold change (alvocidib) | log2 fold change (Tubastatin A) | log2 fold change [8] | log2 fold change (defactinib) | log2 fold change (rucaparib) | log2 fold change [9] | log2 fold change (encorafenib) | log2 fold change [10] |
| --- | --- | --- | --- | --- | --- | --- | --- | --- | --- | --- | --- | --- | --- | --- | --- | --- | --- | --- | --- | --- |
| TNFAIP8 isoform 4 (UniProt O95379) | -0.015 | -0.414 | 0.053 | 0.041 | 0.07 | -0.088 | 0.022 | 0.001 | -0.084 | -0.125 | 0.009 | -0.125 | -0.072 | 0.083 | -0.046 | -0.033 | -0.04 | -0.064 | -0.016 | -0.015 |
| VWA8 (UniProt A3KMH1) | -0.027 | -0.071 | 0.048 | -0.005 | 0.002 | -0.094 | 0.056 | 0.024 | -0.01 | -0.034 | -0.012 | -0.003 | -0.046 | 0.072 | 0.006 | -0.017 | 0.008 | -0.013 | 0.003 | -0.049 |
| USP34 (UniProt Q70CQ2) | -0.215 | -0.455 (active) | -0.023 | 0.02 | -0.027 | -0.043 | 0.014 | 0.065 | 0.015 | -0.201 | 0.006 | -0.102 | -0.274 | 0.069 | -0.049 | -0.164 | -0.055 | -0.015 | 0.08 | 0.002 |
| WDR4 (UniProt P57081) | -0.031 | -0.072 | 0.025 | 0.074 | -0.03 | -0.06 | 0.022 | 0.177 | -0.08 | -0.114 | 0.008 | 0.071 | -0.068 | 0.018 | -0.022 | -0.027 | -0.079 | 0.024 | 0.041 | -0.033 |
| VPS35L (UniProt Q7Z3J2) | 0.021 | -0.365 (active) | -0.038 | 0.003 | -0.014 | 0.071 | 0.005 | 0.072 | -0.076 | -0.099 | 0.013 | -0.141 | 0.17 | -0.015 | -0.016 | -0.081 | 0.018 | 0.045 | -0.001 | -0.037 |
| VTA1 (UniProt Q9NP79) | -0.172 | -0.291 (active) | 0.06 | 0.024 | 0.026 | -0.045 | 0.048 | 0.016 | -0.041 | -0.079 | 0.028 | -0.022 | -0.081 | -0.046 | 0.045 | -0.029 | 0.011 | -0.011 | 0.023 | -0.033 |
| UBC (UniProt P0CG48) | 0.065 | 0.087 | 0.015 | 0.401 (active) | 0.026 | 0.024 | 0.003 | 0.003 | -0.023 | 0.158 | -0.106 | 0.042 | -0.049 | 0.252 | 0.002 | 0.031 | 0.053 | 0.017 | -0.124 | 0.005 |
| UQCR10 (UniProt Q9UDW1) | 0.093 | -0.102 | -0.031 | 0.005 | 0.088 | -0.112 | 0.008 | 0.017 | -0.016 | 0.177 | 0.001 | 0.121 | -0.024 | -0.103 | 0.018 | 0.039 | -0.063 | 0.018 | 0.001 | -0.031 |
| TMEM173 (UniProt Q86WV6) | 0.219 | 0.156 | 0.086 | 0.026 | 0.021 | -0.017 | 0.032 | 0.044 | -0.049 | 0.293 (active) | -0.002 | -0.023 | -0.07 | 0.03 | 0.014 | -0.055 | -0.078 | 0.034 | 0.062 | -0.005 |
| WASHC5 (UniProt Q12768) | -0.109 | -0.268 | 0.09 | 0.049 | -0.061 | 0.035 | 0.045 | 0.008 | -0.006 | -0.114 | 0.007 | -0.02 | -0.042 | 0.047 | 0.062 | -0.032 | 0.045 | -0.009 | 0.033 | -0.033 |
| UBE3D (UniProt Q7Z6J8) | -0.033 | -0.053 | 0.012 | 0.031 | 0.063 | -0.023 | -0.004 | 0.003 | -0.051 | -0.016 | 0.027 | -0.007 | -0.059 | -0.043 | -0.058 | -0.003 | 0.161 | -0.064 | 0.005 | -0.108 |
| WBP4 (UniProt O75554) | -0.004 | -0.045 | 0.003 | 0.069 | 0.025 | -0.089 | -0.036 | -0.038 | -0.058 | 0.218 | 0.113 | 0.012 | -0.032 | -0.02 | -0.015 | 0.012 | -0.031 | -0.019 | -0.046 | 0.045 |
| VPS50 (UniProt Q96JG6) | -0.168 | -0.415 (active) | 0.08 | 0.009 | -0.037 | -0.026 | 0.009 | 0.008 | 0.036 | -0.101 | -0.108 | -0.089 | -0.07 | 0.036 | 0.04 | -0.11 | 0.033 | -0.012 | 0.1 | -0.022 |
| WASHC2A (UniProt Q641Q2) | -0.058 | -0.15 | 0.026 | 0.022 | 0.018 | 0.052 | -0.046 | -0.004 | 0.037 | -0.18 | 0.013 | 0.001 | 0.052 | 0.016 | 0.015 | 0.01 | 0.045 | -0.039 | 0.019 | 0.017 |
| WDR7 (UniProt Q9Y4E6) | -0.09 | -0.415 (active) | 0.027 | -0.007 | -0.085 | -0.007 | 0.279 | 0.082 | 0.034 | -0.199 | 0.024 | 0.041 | 0.04 | -0.047 | -0.114 | -0.3 | 0.128 | -0.015 | -0.174 | -0.373 |
| TNPO2 (UniProt O14787) | -0.176 | -0.36 (active) | 0.106 | 0.029 | -0.031 | -0.027 | 0.111 | 0.068 | 0.016 | 0.06 | 0.066 | -0.055 | -0.188 | 0.03 | 0.013 | -0.188 | -0.051 | 0.054 | 0.133 | -0.079 |
